Targets with a hit are over-represented here; the source holds about 8,800 in all. About 0.5% of all pairs of compound and target were hits. Unmarked numbers belong to inactive results.
Compound: CN1CC[C@H](c2c(O)cc(O)c3c(=O)cc(-c4ccccc4Cl)oc23)[C@H](O)C1 [alvocidib]
Assay: log2 fold change, soluble protein after heating vs DMSO (PISA); higher = thermal stabilisation; K562 lysate, 10 uM; active = over 0.2 and 3.5 SD of the protein, either way, in both replicates (recomputed)
Method in brief: (§1)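 Quantification was by TMTpro 16plex LC-MS/MS with equalised channel sums, applied to the supernatant after 21,000xg for 90 min. Samples were crude K562 extract at 1 mg/mL protein in PBS pH 7.4 with 1 mM MgCl2, treated with 10 μM compound for 30 min, heated for 3 min across 48°C-58°C, pooled and brought to 0.5% NP-40 at 4°C. Values are log-two fold changes in thermal stability relative to solvent controls, from duplicates.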

Sequence of UniProt P04150 (P04150 whole entry, looked up): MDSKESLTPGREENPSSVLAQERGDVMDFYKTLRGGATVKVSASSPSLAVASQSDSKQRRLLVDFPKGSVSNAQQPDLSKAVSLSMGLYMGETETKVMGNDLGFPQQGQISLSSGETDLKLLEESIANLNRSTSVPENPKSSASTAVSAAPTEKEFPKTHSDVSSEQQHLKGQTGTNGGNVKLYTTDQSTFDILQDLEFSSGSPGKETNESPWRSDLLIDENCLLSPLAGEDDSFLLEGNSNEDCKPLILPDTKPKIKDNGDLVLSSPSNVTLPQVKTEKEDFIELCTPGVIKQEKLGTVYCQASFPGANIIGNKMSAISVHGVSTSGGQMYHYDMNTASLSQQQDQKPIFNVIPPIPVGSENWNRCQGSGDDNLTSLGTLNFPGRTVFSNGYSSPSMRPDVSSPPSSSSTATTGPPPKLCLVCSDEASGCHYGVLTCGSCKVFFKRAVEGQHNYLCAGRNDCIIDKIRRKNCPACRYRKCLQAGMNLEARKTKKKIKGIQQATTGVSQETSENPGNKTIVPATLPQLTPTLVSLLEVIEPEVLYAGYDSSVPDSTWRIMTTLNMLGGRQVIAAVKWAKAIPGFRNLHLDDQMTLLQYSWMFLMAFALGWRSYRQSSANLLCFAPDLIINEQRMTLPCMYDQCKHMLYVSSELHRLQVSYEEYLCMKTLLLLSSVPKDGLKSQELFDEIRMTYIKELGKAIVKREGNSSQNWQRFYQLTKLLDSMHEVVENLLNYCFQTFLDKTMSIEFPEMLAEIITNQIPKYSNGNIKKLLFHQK
Sequence of UniProt P08651 (P08651 whole entry, looked up): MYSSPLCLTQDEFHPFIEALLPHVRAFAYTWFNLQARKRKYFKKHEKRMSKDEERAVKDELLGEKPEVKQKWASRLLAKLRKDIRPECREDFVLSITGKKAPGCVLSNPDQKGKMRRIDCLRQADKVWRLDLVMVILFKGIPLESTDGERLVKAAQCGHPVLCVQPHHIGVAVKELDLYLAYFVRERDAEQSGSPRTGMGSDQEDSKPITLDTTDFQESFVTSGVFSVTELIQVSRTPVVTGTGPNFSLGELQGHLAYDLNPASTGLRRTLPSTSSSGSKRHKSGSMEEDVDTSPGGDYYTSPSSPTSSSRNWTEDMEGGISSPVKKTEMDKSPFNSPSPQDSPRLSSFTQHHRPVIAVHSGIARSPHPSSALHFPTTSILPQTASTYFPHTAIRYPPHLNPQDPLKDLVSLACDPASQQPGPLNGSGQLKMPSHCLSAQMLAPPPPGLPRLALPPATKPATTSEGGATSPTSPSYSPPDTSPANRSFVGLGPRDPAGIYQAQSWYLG
Sequence of UniProt Q13153 (Q13153 whole entry, looked up): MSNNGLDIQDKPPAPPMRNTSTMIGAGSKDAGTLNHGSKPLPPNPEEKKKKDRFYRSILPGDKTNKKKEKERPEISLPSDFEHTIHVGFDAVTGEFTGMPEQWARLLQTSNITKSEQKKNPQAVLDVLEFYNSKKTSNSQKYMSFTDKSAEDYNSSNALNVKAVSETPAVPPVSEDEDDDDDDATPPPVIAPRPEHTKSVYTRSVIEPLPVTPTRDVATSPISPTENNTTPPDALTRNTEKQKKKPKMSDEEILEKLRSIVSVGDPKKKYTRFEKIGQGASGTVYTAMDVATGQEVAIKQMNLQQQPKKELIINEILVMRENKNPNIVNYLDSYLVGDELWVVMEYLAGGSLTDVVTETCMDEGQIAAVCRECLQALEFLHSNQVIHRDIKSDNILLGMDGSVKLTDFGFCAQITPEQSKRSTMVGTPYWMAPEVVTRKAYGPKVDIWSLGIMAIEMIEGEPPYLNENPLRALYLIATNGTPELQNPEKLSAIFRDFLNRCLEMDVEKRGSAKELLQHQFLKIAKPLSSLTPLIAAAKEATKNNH
Sequence of UniProt P40261 (P40261 whole entry, looked up): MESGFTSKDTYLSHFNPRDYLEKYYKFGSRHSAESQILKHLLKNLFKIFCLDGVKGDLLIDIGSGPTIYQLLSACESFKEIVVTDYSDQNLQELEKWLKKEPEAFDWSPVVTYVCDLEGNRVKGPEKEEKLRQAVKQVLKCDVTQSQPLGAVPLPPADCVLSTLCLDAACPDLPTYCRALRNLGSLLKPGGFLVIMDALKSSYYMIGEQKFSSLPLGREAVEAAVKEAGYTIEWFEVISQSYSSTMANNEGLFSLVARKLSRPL
Sequence of UniProt Q9NZT2 (Q9NZT2 whole entry, looked up): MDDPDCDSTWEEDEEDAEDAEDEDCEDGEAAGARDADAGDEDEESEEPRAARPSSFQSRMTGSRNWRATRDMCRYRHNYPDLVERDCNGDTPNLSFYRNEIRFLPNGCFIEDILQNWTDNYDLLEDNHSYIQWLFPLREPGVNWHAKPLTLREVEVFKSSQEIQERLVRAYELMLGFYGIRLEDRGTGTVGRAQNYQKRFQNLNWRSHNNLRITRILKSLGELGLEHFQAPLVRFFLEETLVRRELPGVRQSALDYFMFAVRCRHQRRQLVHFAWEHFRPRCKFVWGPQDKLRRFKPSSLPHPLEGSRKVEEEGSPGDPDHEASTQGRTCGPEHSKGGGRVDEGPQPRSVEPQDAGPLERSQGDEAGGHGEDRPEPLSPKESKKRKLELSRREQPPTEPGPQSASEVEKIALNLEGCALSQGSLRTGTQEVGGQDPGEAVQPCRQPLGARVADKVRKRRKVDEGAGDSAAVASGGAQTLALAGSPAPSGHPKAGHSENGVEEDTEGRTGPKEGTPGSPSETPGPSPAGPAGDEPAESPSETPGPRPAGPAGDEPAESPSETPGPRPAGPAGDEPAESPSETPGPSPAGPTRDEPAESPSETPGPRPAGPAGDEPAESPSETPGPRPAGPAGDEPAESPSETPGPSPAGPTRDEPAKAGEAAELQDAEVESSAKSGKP
Sequence of UniProt Q6IBW4 (Q6IBW4 whole entry, looked up): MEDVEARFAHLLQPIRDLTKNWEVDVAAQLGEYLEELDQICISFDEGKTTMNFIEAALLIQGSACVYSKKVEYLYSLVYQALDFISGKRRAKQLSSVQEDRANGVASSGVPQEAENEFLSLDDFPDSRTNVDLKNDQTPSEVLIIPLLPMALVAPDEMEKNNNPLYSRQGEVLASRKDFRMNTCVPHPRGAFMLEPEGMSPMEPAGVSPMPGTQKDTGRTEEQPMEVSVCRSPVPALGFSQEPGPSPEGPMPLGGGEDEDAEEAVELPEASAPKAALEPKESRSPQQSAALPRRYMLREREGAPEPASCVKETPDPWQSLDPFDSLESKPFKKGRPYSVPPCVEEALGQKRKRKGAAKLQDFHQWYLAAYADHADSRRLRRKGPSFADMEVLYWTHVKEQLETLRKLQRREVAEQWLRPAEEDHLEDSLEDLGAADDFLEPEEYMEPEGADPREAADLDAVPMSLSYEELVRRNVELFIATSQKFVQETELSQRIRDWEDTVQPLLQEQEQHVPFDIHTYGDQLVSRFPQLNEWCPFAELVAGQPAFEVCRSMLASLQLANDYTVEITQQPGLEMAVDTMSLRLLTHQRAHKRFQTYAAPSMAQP
Sequence of UniProt Q8NC60 (Q8NC60 whole entry, looked up): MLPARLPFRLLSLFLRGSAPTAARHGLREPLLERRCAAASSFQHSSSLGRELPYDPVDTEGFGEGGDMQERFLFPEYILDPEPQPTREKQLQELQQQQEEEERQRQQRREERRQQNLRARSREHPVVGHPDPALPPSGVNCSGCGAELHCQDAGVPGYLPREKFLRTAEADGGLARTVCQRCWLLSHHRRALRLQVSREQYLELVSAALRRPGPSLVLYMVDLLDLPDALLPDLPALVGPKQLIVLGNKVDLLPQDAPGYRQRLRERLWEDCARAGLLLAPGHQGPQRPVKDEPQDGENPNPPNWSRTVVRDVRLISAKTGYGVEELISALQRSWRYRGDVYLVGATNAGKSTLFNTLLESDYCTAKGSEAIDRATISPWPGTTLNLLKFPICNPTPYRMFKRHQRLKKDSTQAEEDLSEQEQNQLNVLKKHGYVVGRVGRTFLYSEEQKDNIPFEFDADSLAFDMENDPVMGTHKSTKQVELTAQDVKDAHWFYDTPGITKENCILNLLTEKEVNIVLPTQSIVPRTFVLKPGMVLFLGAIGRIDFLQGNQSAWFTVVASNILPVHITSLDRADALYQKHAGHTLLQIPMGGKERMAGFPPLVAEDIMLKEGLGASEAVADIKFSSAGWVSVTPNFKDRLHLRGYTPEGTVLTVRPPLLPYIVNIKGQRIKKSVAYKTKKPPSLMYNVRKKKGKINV
Sequence of UniProt O60313 (O60313 whole entry, looked up): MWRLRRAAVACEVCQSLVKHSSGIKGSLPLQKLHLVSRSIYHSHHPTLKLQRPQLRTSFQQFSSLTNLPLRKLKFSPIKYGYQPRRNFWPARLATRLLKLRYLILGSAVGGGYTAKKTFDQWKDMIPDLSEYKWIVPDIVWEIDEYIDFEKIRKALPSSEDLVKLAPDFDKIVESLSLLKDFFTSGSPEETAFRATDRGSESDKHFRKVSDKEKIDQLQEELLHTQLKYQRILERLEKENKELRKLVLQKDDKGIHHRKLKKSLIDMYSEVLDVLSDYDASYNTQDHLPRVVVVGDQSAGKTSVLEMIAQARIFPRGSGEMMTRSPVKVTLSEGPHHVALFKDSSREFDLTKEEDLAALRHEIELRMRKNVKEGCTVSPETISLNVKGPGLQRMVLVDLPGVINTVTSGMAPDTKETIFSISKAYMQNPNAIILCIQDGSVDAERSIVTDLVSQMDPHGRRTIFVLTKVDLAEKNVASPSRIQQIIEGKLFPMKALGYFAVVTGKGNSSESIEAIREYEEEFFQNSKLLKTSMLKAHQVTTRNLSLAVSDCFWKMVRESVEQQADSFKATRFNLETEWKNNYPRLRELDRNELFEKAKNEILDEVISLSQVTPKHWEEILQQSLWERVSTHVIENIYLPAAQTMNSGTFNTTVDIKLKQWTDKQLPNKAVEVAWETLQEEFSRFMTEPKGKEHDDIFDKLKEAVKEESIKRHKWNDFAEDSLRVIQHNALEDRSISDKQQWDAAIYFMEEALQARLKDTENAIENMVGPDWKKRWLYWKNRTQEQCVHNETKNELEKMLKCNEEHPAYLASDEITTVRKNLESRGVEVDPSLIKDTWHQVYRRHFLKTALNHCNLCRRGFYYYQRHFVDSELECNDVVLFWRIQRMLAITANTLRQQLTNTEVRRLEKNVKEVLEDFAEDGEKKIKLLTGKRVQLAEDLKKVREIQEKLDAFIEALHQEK

Question: How did the log2 fold change turn out when NAT1 (UniProt P18440) was run?
Answer: 0.038

Question: MYCBP (UniProt Q99417) was tested. Which log2 fold change did it give?
Answer: -0.244

Question: PAK4 (UniProt O96013) was tested. Which log2 fold change did it give?
Answer: -0.019

Question: NUMBL (UniProt Q9Y6R0) was tested. Which log2 fold change did it give?
Answer: -0.032

Question: With MYD88 isoform 6 (UniProt Q99836) as the target, how does the log2 fold change read?
Answer: 0

Question: Which log2 fold change does the source give for NNMT (UniProt P40261) here?
Answer: -0.001

Question: For NR3C1 isoform 3 (UniProt P04150), which log2 fold change is on record?
Answer: -0.004

Question: With NOSTRIN (UniProt Q8IVI9) as the target, how does the log2 fold change read?
Answer: -0.009

Question: MYO1C (UniProt O00159) was tested. Which log2 fold change did it give?
Answer: 0.029

Question: NTPCR (UniProt Q9BSD7) was tested. Which log2 fold change did it give?
Answer: 0.007

Question: Which log2 fold change does the source give for OGFR (UniProt Q9NZT2) here?
Answer: 0.022

Question: For OARD1 (UniProt Q9Y530), which log2 fold change is on record?
Answer: -0.003

Question: For NEDD8 (UniProt Q15843), which log2 fold change is on record?
Answer: 0.169

Question: Which log2 fold change does the source give for PAK1 (UniProt Q13153) here?
Answer: -0.023

Question: For NF1 (UniProt P21359), which log2 fold change is on record?
Answer: 0.03

Question: How did the log2 fold change turn out when OGT (UniProt O15294) was run?
Answer: 0.045

Question: How did the log2 fold change turn out when NPLOC4 isoform 2 (UniProt Q8TAT6) was run?
Answer: -0.06

Question: MYCBP2 (UniProt O75592) was tested. Which log2 fold change did it give?
Answer: -0.046

Question: With NUP188 (UniProt Q5SRE5) as the target, how does the log2 fold change read?
Answer: 0.004

Question: For NUF2 (UniProt Q9BZD4), which log2 fold change is on record?
Answer: 0

Question: Which log2 fold change does the source give for NCAPH2 (UniProt Q6IBW4) here?
Answer: 0.038

Question: Which log2 fold change does the source give for NARS2 (UniProt Q96I59) here?
Answer: 0.013

Question: With NCOR2 (UniProt C9J0Q5) as the target, how does the log2 fold change read?
Answer: 0.024

Question: For MTCH2 (UniProt Q9Y6C9), which log2 fold change is on record?
Answer: -0.032

Question: NTMT1 (UniProt Q9BV86) was tested. Which log2 fold change did it give?
Answer: 0.047

Question: OGFOD2 (UniProt Q6N063) was tested. Which log2 fold change did it give?
Answer: 0.029

Question: OCRL (UniProt Q01968) was tested. Which log2 fold change did it give?
Answer: -0.002

Question: For NOA1 (UniProt Q8NC60), which log2 fold change is on record?
Answer: -0.016

Question: For OPA1 isoform 2 (UniProt O60313), which log2 fold change is on record?
Answer: 0.012

Question: NACC1 (UniProt Q96RE7) was tested. Which log2 fold change did it give?
Answer: -0.02

Question: NFIC (UniProt P08651) was tested. Which log2 fold change did it give?
Answer: -0.103

Question: Which log2 fold change does the source give for PBK (UniProt Q96KB5) here?
Answer: 0.013

Question: For NUMB (UniProt P49757), which log2 fold change is on record?
Answer: -0.021

Question: For NEK7 (UniProt Q8TDX7), which log2 fold change is on record?
Answer: -0.055

Question: With MT-CYB (UniProt P00156) as the target, how does the log2 fold change read?
Answer: -0.326

Compound: CN1CCc2c(c3ccccc3n2Cc2ccc(C(=O)NO)cc2)C1 [Tubastatin A]
Assay: as above
Method in brief: as §1

Question: For NAT1 (UniProt P18440), which log2 fold change is on record?
Answer: -0.087

Question: How did the log2 fold change turn out when MYCBP (UniProt Q99417) was run?
Answer: 0.045

Question: For PAK4 (UniProt O96013), which log2 fold change is on record?
Answer: -0.038

Question: Which log2 fold change does the source give for NUMBL (UniProt Q9Y6R0) here?
Answer: -0.103

Question: How did the log2 fold change turn out when MYD88 isoform 6 (UniProt Q99836) was run?
Answer: -0.216

Question: With NNMT (UniProt P40261) as the target, how does the log2 fold change read?
Answer: -0.03

Question: Which log2 fold change does the source give for NR3C1 isoform 3 (UniProt P04150) here?
Answer: -0.088

Question: With NOSTRIN (UniProt Q8IVI9) as the target, how does the log2 fold change read?
Answer: -0.35 (active)

Question: How did the log2 fold change turn out when MYO1C (UniProt O00159) was run?
Answer: -0.114

Question: How did the log2 fold change turn out when NTPCR (UniProt Q9BSD7) was run?
Answer: -0.163

Question: How did the log2 fold change turn out when OGFR (UniProt Q9NZT2) was run?
Answer: -0.089

Question: Which log2 fold change does the source give for OARD1 (UniProt Q9Y530) here?
Answer: -0.097

Question: For NEDD8 (UniProt Q15843), which log2 fold change is on record?
Answer: 0.132

Question: PAK1 (UniProt Q13153) was tested. Which log2 fold change did it give?
Answer: 0.026

Question: NF1 (UniProt P21359) was tested. Which log2 fold change did it give?
Answer: -0.098

Question: For OGT (UniProt O15294), which log2 fold change is on record?
Answer: -0.129

Question: With NPLOC4 isoform 2 (UniProt Q8TAT6) as the target, how does the log2 fold change read?
Answer: 0.013

Question: MYCBP2 (UniProt O75592) was tested. Which log2 fold change did it give?
Answer: -0.098

Question: With NUP188 (UniProt Q5SRE5) as the target, how does the log2 fold change read?
Answer: -0.049

Question: NUF2 (UniProt Q9BZD4) was tested. Which log2 fold change did it give?
Answer: -0.13

Question: For NCAPH2 (UniProt Q6IBW4), which log2 fold change is on record?
Answer: -0.193

Question: With NARS2 (UniProt Q96I59) as the target, how does the log2 fold change read?
Answer: -0.157

Question: NCOR2 (UniProt C9J0Q5) was tested. Which log2 fold change did it give?
Answer: -0.035

Question: With MTCH2 (UniProt Q9Y6C9) as the target, how does the log2 fold change read?
Answer: -0.046

Question: With NTMT1 (UniProt Q9BV86) as the target, how does the log2 fold change read?
Answer: -0.175

Question: For OGFOD2 (UniProt Q6N063), which log2 fold change is on record?
Answer: 0.033

Question: How did the log2 fold change turn out when OCRL (UniProt Q01968) was run?
Answer: -0.105

Question: How did the log2 fold change turn out when NOA1 (UniProt Q8NC60) was run?
Answer: -0.11

Question: How did the log2 fold change turn out when OPA1 isoform 2 (UniProt O60313) was run?
Answer: 0.038

Question: How did the log2 fold change turn out when NACC1 (UniProt Q96RE7) was run?
Answer: -0.086

Question: Which log2 fold change does the source give for NFIC (UniProt P08651) here?
Answer: -0.104

Question: PBK (UniProt Q96KB5) was tested. Which log2 fold change did it give?
Answer: -0.041

Question: How did the log2 fold change turn out when NUMB (UniProt P49757) was run?
Answer: -0.125

Question: For NEK7 (UniProt Q8TDX7), which log2 fold change is on record?
Answer: -0.113

Question: MT-CYB (UniProt P00156) was tested. Which log2 fold change did it give?
Answer: 0.078

Compound: CNC(=O)C1=CC=CC=C1NC2=NC(=NC=C2Cl)NC3=C(C=C(C=C3)N4CCOCC4)OC
Assay: as above
Method in brief: as §1

Question: Which log2 fold change does the source give for NAT1 (UniProt P18440) here?
Answer: -0.025

Question: Which log2 fold change does the source give for MYCBP (UniProt Q99417) here?
Answer: -0.02

Question: PAK4 (UniProt O96013) was tested. Which log2 fold change did it give?
Answer: 0.27

Question: For NUMBL (UniProt Q9Y6R0), which log2 fold change is on record?
Answer: -0.023

Question: Which log2 fold change does the source give for MYD88 isoform 6 (UniProt Q99836) here?
Answer: -0.006

Question: Which log2 fold change does the source give for NNMT (UniProt P40261) here?
Answer: 0

Question: How did the log2 fold change turn out when NR3C1 isoform 3 (UniProt P04150) was run?
Answer: 0.048

Question: How did the log2 fold change turn out when NOSTRIN (UniProt Q8IVI9) was run?
Answer: 0.027

Question: For MYO1C (UniProt O00159), which log2 fold change is on record?
Answer: -0.057

Question: How did the log2 fold change turn out when NTPCR (UniProt Q9BSD7) was run?
Answer: 0.055

Question: Which log2 fold change does the source give for OGFR (UniProt Q9NZT2) here?
Answer: 0.002

Question: For OARD1 (UniProt Q9Y530), which log2 fold change is on record?
Answer: 0

Question: For NEDD8 (UniProt Q15843), which log2 fold change is on record?
Answer: 0.083

Question: How did the log2 fold change turn out when PAK1 (UniProt Q13153) was run?
Answer: 0.011

Question: NF1 (UniProt P21359) was tested. Which log2 fold change did it give?
Answer: 0.029

Question: How did the log2 fold change turn out when OGT (UniProt O15294) was run?
Answer: 0.054

Question: Which log2 fold change does the source give for NPLOC4 isoform 2 (UniProt Q8TAT6) here?
Answer: 0.019

Question: With MYCBP2 (UniProt O75592) as the target, how does the log2 fold change read?
Answer: 0.024

Question: For NUP188 (UniProt Q5SRE5), which log2 fold change is on record?
Answer: -0.018

Question: How did the log2 fold change turn out when NUF2 (UniProt Q9BZD4) was run?
Answer: 0.03

Question: With NCAPH2 (UniProt Q6IBW4) as the target, how does the log2 fold change read?
Answer: 0

Question: For NARS2 (UniProt Q96I59), which log2 fold change is on record?
Answer: -0.046

Question: With NCOR2 (UniProt C9J0Q5) as the target, how does the log2 fold change read?
Answer: -0.013

Question: MTCH2 (UniProt Q9Y6C9) was tested. Which log2 fold change did it give?
Answer: 0.043

Question: NTMT1 (UniProt Q9BV86) was tested. Which log2 fold change did it give?
Answer: 0.018

Question: With OGFOD2 (UniProt Q6N063) as the target, how does the log2 fold change read?
Answer: 0.059

Question: Which log2 fold change does the source give for OCRL (UniProt Q01968) here?
Answer: 0.074

Question: NOA1 (UniProt Q8NC60) was tested. Which log2 fold change did it give?
Answer: 0.063

Question: Which log2 fold change does the source give for OPA1 isoform 2 (UniProt O60313) here?
Answer: -0.032

Question: NACC1 (UniProt Q96RE7) was tested. Which log2 fold change did it give?
Answer: 0.002

Question: For NFIC (UniProt P08651), which log2 fold change is on record?
Answer: 0.078

Question: With PBK (UniProt Q96KB5) as the target, how does the log2 fold change read?
Answer: -0.001

Question: With NUMB (UniProt P49757) as the target, how does the log2 fold change read?
Answer: -0.028

Question: How did the log2 fold change turn out when NEK7 (UniProt Q8TDX7) was run?
Answer: 0.552 (active)

Question: MT-CYB (UniProt P00156) was tested. Which log2 fold change did it give?
Answer: -0.027

Source: the supplement of paper PMC10849652
